High-throughput results: PubChem BioAssay, National Center for Advancing Translational Sciences (NCATS)
HTT prom inh: Primary qHTS for Identification of Small Molecule Inhibitors of Huntingtin Promoter Activity; HEK293 HTT promoter firefly luciferase reporter, 24 h; 48,000 compounds, 0.93% hits; Potency, µM (titrated, usually from 57.5 µM), inactives show top-dose activity change, negative = inhibition, actives largely listed as inhibitors; further: potency means the concentration at half of the fitted maximal effect; nearly all actives have a fitted effect of over 50% in size
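HEK293 luciferase promoter-reporter cells (2,500/well) plated 24 h, then compounds added at up to 57.5 uM final for 24 h at 37 °C. Firefly luminescence by Dual-Glo, normalized to vehicle (0%) and zero RLU (-100%).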
HTT-AS promoter: Primary qHTS for Identification of Small Molecule Activators of Huntingtin-Antisense Promoter Activity; AID 1508624, 2021; 48,000 compounds, 0.24% hits; Potency, µM (top dose mostly 57.5 µM), for inactives: top-dose activity change, positive = activation, most hits filed as activators; HEK293 HTT-AS promoter firefly luciferase reporter, 24 h; response scale: percent change from vehicle, -100% = no light; further: potency means the concentration at half of the fitted maximal effect; nearly all actives have a fitted effect of over 55% in size
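Quantitative HTS used concentration series of up to 57.5 uM final on HEK293 luciferase reporter cells, 24 h at 37 degrees C. Readout was Dual-Glo firefly luminescence.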
NTMT1 inh: Primary qHTS for Inhibitors of N-terminal methyltransferase 1 (NTMT1): MTaseGlo Assay. 59,000 compounds, 2.5% hits. N-terminal Xaa-Pro-Lys N-methyltransferase 1 (Homo sapiens), Q9BV86. NTMT1 MTase-Glo SAH luminescence, purified enzyme. Potency, µM (highest dose often 114 µM), inactives show at the top dose activity change, negative = inhibition, usual class: inhibitors;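 further: potency means the concentration at half of the fitted maximal effect; plate controls were DMSO vehicle for no effect and no enzyme for full effect; nearly all actives have a fitted effect of over 65% in size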
DRV1 agonist: qHTS for Agonists of Human Resolvin D1 Receptor DRV1. CHO-K1 GPR32 beta-arrestin PathHunter luminescence, 90 min; zero percent set by DMSO-only wells. AID 1346428, 2018. 48,000 compounds, 2.5% hits. activation, % at 76.9 µM;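 active means activation of at least 60% and not above a set upper limit, about 1 call in 100 departs from these limits; inconclusive means activation of 40% to 60%, or above that upper limit; inactive means activation under 40%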; further: 0% is about no effect
Target sequence (O75388 whole entry, looked up): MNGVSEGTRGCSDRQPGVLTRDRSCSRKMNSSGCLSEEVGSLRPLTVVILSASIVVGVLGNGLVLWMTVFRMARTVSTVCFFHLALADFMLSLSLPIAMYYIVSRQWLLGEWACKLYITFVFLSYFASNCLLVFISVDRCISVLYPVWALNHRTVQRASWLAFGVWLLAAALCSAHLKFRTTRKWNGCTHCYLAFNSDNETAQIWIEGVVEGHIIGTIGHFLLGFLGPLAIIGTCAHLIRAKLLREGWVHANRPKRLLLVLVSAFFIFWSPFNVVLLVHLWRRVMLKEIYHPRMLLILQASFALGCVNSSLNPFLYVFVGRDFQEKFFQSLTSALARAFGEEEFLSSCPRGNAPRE
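Readings come from a cell-based beta-arrestin complementation format: CHO-K1 GPR32 stable cells (2,500/well) treated 90 min with compounds, then beta-Gal substrate added for 1 h before chemiluminescence imaging.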
* marks the source's active call; other numbers are inactive results; ? = inconclusive; / = not tested or not shown; ! = not confirmed by another sample; [ ] = another dose, or the depositor's remark. Rows were chosen to be rich in hits. Some 4.6% of all compounds tested hit in one or more screens of this group. Unless noted, the call rests on the fitted dose curve; in most records, active means well fitted curve in the direction sought with a large enough effect; inconclusive means small, poorly fitted or top-dose-only effect, or another doubt; inactive means no such curve, though single readings can be large; an effect the other way counts as inactive or inconclusive.

SMILES	HTT prom inh	HTT-AS promoter	NTMT1 inh	DRV1 agonist
COc1ccc(C)cc1NC(=O)c1nnn(CC(=O)Nc2c(C)cccc2C)c1N	-5%	-3%	-18%	2
O=[S+]([O-])(Nc1ccc(-c2ccccc2)cc1)c1ccc(NCc2ccc(Cl)cc2O)cc1	/	/	-5%	/
CC1(C)CCCC2(C)C1C(OC(=O)/C=C/C=C/C=O)C=C1COC(=O)C12O (stereo not given)	/	/	3%[29.8 µM]	/
COc1ccc(NC(=O)C2=C(C)NC(Nc3nc4ccccc4o3)=NC2c2ccccc2Br)cc1 (stereo not given)	/	/	7%[57.5 µM]	/
O=C(NCCc1nc2ccccc2[nH]1)C1CCCCC1	/	/	-1%	/
CC(C)c1ccc(NC(=O)C2CCCN(S(=O)(=O)c3cccc4nonc34)C2)cc1 (stereo not given)	-12%	-8%	9%	17
O=C1CCCC2=C1C(c1[nH]ncc1Cl)N=C(Nc1cccnc1)N2 (stereo not given)	/	/	17%	/
O=C(Nc1ccc(Br)cc1)c1ccc(F)c(S(=O)(=O)N2CCCc3ccccc32)c1	2.2µM*	-45%	-1%	-4
CCc1ccc(-c2nc(CS(=O)CC(=O)NCc3ccc(F)cc3)c(C)o2)cc1 (stereo not given)	?	-44%	89µM*	-15
CCOc1ccc(Nc2oc(-c3ccc(COc4ccc(C)cc4)o3)nc2C#N)cc1	-21%	-13%	5%	67*
CCC(=O)C1=C(c2ccc(C)cc2)N(C(=O)CC)n2c(nnc2C2CCCCC2)S1	-20%	-21%	-3%	-39
O=C(CSc1nc(=O)n(CCN2CCOCC2)c2c1CCC2)Nc1cccc(Cl)c1	?	-15%	-4%	-11
CC1CCCCN1S(=O)(=O)c1ccc(N2CCCC2=O)cc1 (stereo not given)	/	/	3%[57.5 µM]	/
CC(=O)c1ccc(NC(=O)CSc2nccn2Cc2ccco2)cc1	36%	3.2µM*	-10%	-16
CCN(CC)C(=S)SSC(=S)N(CC)CC	?	-7%	3.5µM*!	92*!
CN1CCN(c2ccc(NC(=O)c3cccs3)cn2)CC1	/	/	3%[57.5 µM]	/
Cc1ccc2nc(-c3ccc(NC(=O)C(F)(F)F)cc3)sc2c1	-18%	-10%	5%	-7
CCOC(=O)c1c(NC(=O)c2ccc(S(=O)(=O)N3CCCC(C)C3)cc2)sc2c1CC(C)(C)NC2(C)C (stereo not given)	-66%	?	10%	120*
CC(=O)C1CCC2(C)C3=C(CCC12C)C1(C)CCC(=O)C(C)(C)C1CC3 (stereo not given)	/	/	6%[29.8 µM]	/
Cc1cc(Br)cc(C)c1NC(=O)c1cnc2ccccn2c1=O	36%	28µM*	7%	-14
CC1(C)CCC2(CC1)N[C@@H](C(=O)N[C@@H]1CC[C@@H](C(N)=O)OC1)[C@H](c1ccnc(Cl)c1F)[C@]21C(=O)Nc2cc(Cl)ccc21	/	/	-5%	/
CC(C)c1c(C(=O)Nc2ccccc2)c(-c2ccccc2)c(-c2ccc(F)cc2)n1CC[C@@H](O)C[C@@H](O)CC(=O)O	18%	-4%	35µM*!	-2
COc1ccc(C(=O)N2c3ccccc3C(C)(c3ccc(Cl)cc3)CC2(C)C)cc1 (stereo not given)	?	-43%	1%	-31
COc1ccccc1N1CCN(C(CNC(=O)C(=O)NCCc2ccccc2)c2cccnc2)CC1 (stereo not given)	7.1µM*	-57%	1%	36
CCOc1c(Cl)cc(CNc2ccc3[nH]c(=O)[nH]c3c2)cc1OC	-19%	-41%	-3%	85*
CC(=O)Nc1ccc(NC(=O)C2Cc3ccccc3N2C(=O)c2ccccc2)cc1 (stereo not given)	0%	-9%	-4%	100*
CCC1CCCN(C(=O)CC(c2ccc3c(c2)OCO3)c2c(O)cc(OC)cc2OC)C1 (stereo not given)	/	/	27%	/
O=C(O[C@H]1[C@@H]2C=CO[C@@H](O[C@@H]3O[C@H](CO)[C@@H](O)[C@H](O)[C@H]3O)[C@@H]2[C@@]2(CO)O[C@@H]12)c1ccc(O)c(O)c1	/	/	6%[29.8 µM]	/
COc1ccc(CCNc2oc(COc3ccc(Cl)cc3)nc2C#N)cc1OC	?	-31%	-1%	38
